Measurements taken from PubChem BioAssay AID2685 (National Center for Advancing Translational Sciences (NCATS), 2010).
Among all 320,000 compounds or so, about 2,100 (0.66%) were called active. Roughly 53% stayed inconclusive and do not appear here. Calls come from the whole dose curve; as a rule, active = well fitted inhibition curve with a large enough effect in the signal ratio, with a control signal flat (not every such curve was filed as active); inconclusive = small, poorly fitted or top-dose-only effect, or effect the other way, or a change in a side signal; inactive = flat fitted curve, though single readings scatter; the % refers to the signal ratio. The entries come from a sample that favours actives as a whole.

test: qHTS Assay for Lipid Storage Modulators in Drosophila S3 Cells; conditions: BODIPY lipid droplet fluorescence, 18-24 h, cells fed with added oleic acid; cell number change: measured here: cell count max response; series mostly up to 46.1 µM; lipid storage change, negative = inhibition: at the top concentration;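 for cell number change: cells counted by Cell Tracker Red CMTPX staining in the red channel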; for lipid storage change, negative = inhibition: % is set by controls: 0 for no effect and ±100 for the full control effect
Text: NIH Molecular Libraries Probe Production Centers Network [MLPCN] NIH Chemical Genomics Center [NCGC] MLPCN Grant: 1 R03 MH085686-01 Assay Submitter (PI): Beller, Mathias; Max-Planck-Institut fur Biophysikalische Chemie NCGC Assay Overview: Storing lipids as a reservoir for energy or the anabolism of elementary metabolites is a common feature of probably all cells and is conserved from bacteria to humans. The universal cellular lipid storage organelle is the so-called lipid storage droplet (LD). Although ubiquitous, LDs share a simple structure composed of a hydrophobic core that harbors the storage lipids, which is shielded by a droplet-specific phospholipid monolayer to which proteins are attached. The current model of LD biogenesis involves an incorporation of the lipid core into the membrane leaflets of the endoplasmic reticulum (ER) followed by a subsequent budding-like maturation of a LD, which ultimately pinches off. Once released, LD volume can increase by localized lipogenesis or fusion of existing droplet. Storage lipids are re-mobilized enzymatically by lipase activity. Lipase regulation in the adipocyte is heavily studied and involves multiple components including catecholamine signaling, the LD-associated proteins Perilipin and comparative gene identification (CGI-58) and at least two lipases named hormone sensitive lipase (HSL) and adipocyte triglyceride lipase (ATGL). LD regulation outside of the adipocyte is poorly understood and only few components are known. However, there is an urgent need to learn more about ectopic fat depots as mislocalized storage of lipids, for example in the liver or muscle, is an eminent health problem associated with insulin resistance or the metabolic syndrome. We developed a laser-scanning cytometer assay to enable 1,536-well screening and combined the results of the small molecules screen with an RNAi database based on lipid storage.
Triacsin C (Sigma-Aldrich T-4540), an inhibitor of long-chain fatty acyl CoA synthetase that blocks synthesis of triglycerides, was used as a positive control for lipid under-storage. A total of 23 nL of compound solution of different concentrations were transferred to the assay plates using a Kalypsys pin tool equipped with a 1,536-pin array containing 10-nL slotted pins (FP1S10, 0.457-mm diameter, 50.8 mm long; V&P Scientific). One microliter of oleic acid (400 uM) was added, and the plate was lidded with stainless steel rubber gasket lined lids containing pinholes. […] Fluorescence was detected by excitation of the fluorophores with a 488-nm laser on an Acumen Explorer (TTP Lab Tech). The total intensity in channel 2 (500-530 nm) reflected lipid droplet accumulation. Cells were detected using channel 3 (575-640 nm) with 5-um width and 100-um depth filters. The ratio of the number of objects in PMT channel 2 over the number of objects in PMT channel 3 was also calculated. Percent activity was computed relative to an internal control (100% inhibited lipid droplet deposition due to the presence of 20 uM Triacsin C), which was added to 32 wells/plate.
Potency is the fitted concentration of half-maximal effect.

SMILES	outcome	cell number change	Potency	lipid storage change, negative = inhibition
CC12CCC(=O)N1C(C(=O)OCC(=O)Nc1cccc(S(=O)(=O)N3CCCCCC3)c1)CS2 (centres undefined)				8.73% (inactive)
Cc1cc(NC(=O)c2cc([N+](=O)[O-])cc([N+](=O)[O-])c2C)no1		11.7%		-8.89% (inactive)
O=[N+]([O-])c1ccc2c3n([n+]([O-])c2c1)CCN=C3c1ccc(Cl)cc1		12.6%		8.37% (inactive)
Cc1ccc(-c2c(C(=O)N/N=C/c3ccc(C)o3)nnn2-c2nonc2N)cc1		-11.5%	2.06 µM (active)	
Cc1ccc(NS(=O)(=O)c2cc(C(=O)O)ccc2Cl)c(C)c1	inactive	-3.54%		
O=C(N[C@@H](Cc1ccccc1)C(=O)OCc1ccccc1)c1nc[nH]c1C(=O)NC(c1ccccc1)c1ccccc1		11.4%		3.83% (inactive)
CCN(CC)CCn1c2ccccc2c2nc3ccc([N+](=O)[O-])cc3cc21		8.11%		14.4% (inactive)
CN(C)S(=O)(=O)c1cc(NC(=O)c2ccc(-n3ccnc3)c([N+](=O)[O-])c2)ccc1Cl		5.46%	20.6 µM (active)	
COC(=O)CN1C(=O)NC2(CCCc3ccccc32)C1=O (centres undefined)		1.11%		-10.4% (inactive)
COc1ccc(CN2CCN(Cc3cccc(OC)c3)C(CCO)C2)cc1 (centres undefined)		0.486%		15.7% (inactive)
O=C(Nc1nc2c(F)cc(F)cc2s1)c1ccc([N+](=O)[O-])o1		-16.4%	5.8 µM (active)	
Cc1c(C(=O)NCc2ccc(F)cc2)oc2ccc(S(=O)(=O)N3CCOCC3)cc12	inactive	-3.6%		
CCOC(=O)N1CCN(CC(O)COc2ccccc2C(C)C)CC1 (centres undefined)		-2.25%		-5.66% (inactive)
CC(C)=C1C2CCC1C(C(=O)Nc1cc(C)cc(C)c1)C2C(=O)O (centres undefined)		13.2%		20.7% (inactive)
O=C(N/N=C/c1cn(-c2ccccc2)nc1-c1ccccc1)c1ccco1	inactive			
O=C(NCc1ccccc1F)c1ccc(S(=O)(=O)N2CCCCCC2)cc1		11.4%	18.4 µM (active)	
COc1ccc(OC)c(N(CC(=O)NCCSC2CCCCC2)S(=O)(=O)c2ccccc2)c1		-18.5%	14.6 µM (active)	
Cc1ccc2c(c1)N(CC(=O)NCCC1=CCCCC1)C(=O)c1cccnc1O2		12.4%		0.185% (inactive)
COC(C[C@H](O)[C@H](C)[C@H](O)COCc1ccccc1)OC		11.5%		-0.509% (inactive)
CCN(CC)c1ccc(NC(=S)NC(=O)C2CCC2)cc1		-16.8%	4.11 µM (active)	
C#CCNC(=O)C1=C[C@@H](c2coc3ccccc3c2=O)C[C@@H](OCCCCO)O1		6.85%		-3.82% (inactive)
Cc1c2ccccc2nc2c(F)c(NCCO)c(F)c(F)c12		-2.87%		-22.8% (inactive)
O=C(O)CCN1C(=O)S/C(=C\c2cccnc2)C1=O	inactive	3.35%		

SMILES	outcome	cell number change	Potency	lipid storage change, negative = inhibition
CCCCn1c(N)c(N(CC)C(=O)C2CCCC2)c(=O)[nH]c1=O		14.7%		1.39% (inactive)
Cc1nc(NS(=O)(=O)c2ccccc2)sc1NC(=O)Nc1ccc(Cl)cc1		3.01%		7.91% (inactive)
COc1cnc(-c2ccccn2)nc1Oc1c(C)cccc1C	inactive			
COc1ccccc1NS(=O)(=O)c1cccc(C(=O)N2CCN(C/C=C/c3ccccc3)CC2)c1	inactive	-3.91%		
Cc1cc(Nc2ccccc2)nc(NCc2ccccc2)n1		-27.7%	8.2 µM (active)	
CC(C)c1c(C(=O)N/N=C/c2cccnc2)nnn1-c1nonc1N	inactive	-22.2%		
COc1ccc(CNC(=O)c2cc(=O)c3cc(C)c(C)cc3o2)cc1		22.5%		25% (inactive)
CS(=O)(=O)c1ccc(S(=O)CC(=O)OCc2ccccc2)c([N+](=O)[O-])c1 (centres undefined)		-65.2%	29.1 µM (active)	
COc1ccc(/C=N/NC(=O)c2cccc(Br)c2)cc1CSc1ccccn1		25.3%		11% (inactive)
CCOC(=O)C1=C(CN2CCN(C(=O)c3ccco3)CC2)NC(=O)NC1c1ccc(F)cc1 (centres undefined)	inactive	-24.3%		
O=C1C=C(NCCN2CCOCC2)CC(c2ccccc2)C1 (centres undefined)	inactive	-2.43%		
CCC(CC)C(=O)N(c1ccc(F)cc1)C1C=CS(=O)(=O)C1 (centres undefined)		-1.72%		21.6% (inactive)
COc1ccc(C(=O)Nc2ccc(Cl)cc2C(=O)N2CCOCC2)cc1	inactive	17.2%		
CN(CCNC(=O)C1CCN(S(=O)(=O)c2cnc[nH]2)CC1)Cc1ccccc1		11.4%		-0.914% (inactive)
COc1ccc(CC(=O)NC2CCN(Cc3nnnn3C(C)(C)C)CC2)cc1OC		-1.5%	2.59 µM (active)	
COc1ccccc1NC(=O)c1ccc(-n2ccnc2)c([N+](=O)[O-])c1		13%		9.53% (inactive)
CC12CN3CCN(CC(C3)C1(O)CN1CCOCC1)C2 (centres undefined)		0.875%	4.61 µM (active)	
O=S(=O)(O)c1cc(OS(=O)(=O)c2ccccc2)cc2ccccc12		6.99%		-11.6% (inactive)
Cn1ccnc1SCC(=O)c1ccc(Cl)cc1	inactive	1.94%		
COc1ccc(C(C)=O)cc1CSc1nnc(Nc2ccccc2)s1		-8.23%	2.31 µM (active)	
O=C(CN1CCN(CC(=O)Nc2ccccc2C(F)(F)F)CC1)Nc1ccccc1F				0.494% (inactive)
C/C=C/c1ccc(OCCn2nnc3ccccc32)c(OC)c1		1.4%		-26% (inactive)
COc1ccc(C(=O)NCC(=O)NCCc2c[nH]c3ccccc23)cc1OC		7.36%		5.27% (inactive)

SMILES	outcome	cell number change	Potency	lipid storage change, negative = inhibition
Cn1cccc2[nH]c(=O)nc1-2		10.2%		-8.1% (inactive)
COc1cc(/C=C/C(=O)O)cc(S(=O)(=O)NCCO)c1OC		-11.7%		-2.02% (inactive)
O=c1[nH]c(/C=C/c2ccccc2F)nc2ccccc12	inactive			
O=C(COC(=O)c1cccc(S(=O)(=O)N2CCOCC2)c1)Nc1ccc(Cl)cn1		-3.5%		23.1% (inactive)
COC(=O)c1ccc(Cc2ccccc2)o1		0.155%	25.9 µM (active)	
Cc1nnc(-c2cccc(C(F)(F)F)c2)nc1N1CCOCC1	inactive			
COc1ccccc1NNC(=O)c1cc(C(C)(C)C)nn1Cc1ccccc1	inactive	13.3%		
CNc1oc(C)nc1S(=O)(=O)c1ccccc1		3.59%	32.6 µM (active)	
O=C(CSc1ccccn1)N1CCOCC1		-9.67%		-6.88% (inactive)
CCC(C)NC(=O)NCc1ccccc1F (centres undefined)		2.87%		-1.24% (inactive)
O=C(O)c1ccc(CSc2nnc(-c3ccco3)o2)cc1			1.84 µM (active)	
O=C(NCCO)C(=O)NCC1OCCCN1S(=O)(=O)c1cc(F)ccc1F (centres undefined)		0.587%		27.4% (inactive)
CC(C)C(=O)Nc1cccc(C(=O)Nc2ccc(S(=O)(=O)N3CCOCC3)cc2)c1		-1.62%	13 µM (active)	
N#Cc1nc(-c2cccc3ccccc23)oc1NCC#CCOC(=O)c1cccs1		-10.2%	14.6 µM (active)	
CCOCCCn1c(SCC(=O)NC(C)(C)C)nc2ccccc2c1=O		-4.14%		29.5% (inactive)
CCNC(=O)CC1SC(=Nc2ccccc2C)N(C)C1=O (centres undefined)		12.4%		1.25% (inactive)
Cc1ccc(NC(=O)COc2coc(CN3CCc4ccccc4C3)cc2=O)c(C)c1	inactive [at 0.0737 µM]			
COC(=O)[C@H](CC(C)C)NC(=O)N1CCCCC1C (some centres undefined)		-11.4%		-12.3% (inactive)
CC1Cc2ccccc2N1C(=O)CSc1ccccc1 (centres undefined)		-23.8%		14.5% (inactive)
CCN(CC)S(=O)(=O)c1ccc(N2CCOCC2)c(NC(=O)CN2C(=O)NC(C)(c3ccccc3)C2=O)c1 (centres undefined)				12.6% (inactive)
C/C(=N/Nc1ccc([N+](=O)[O-])cc1)c1c[nH]c2ccccc12		-24.9%	4.11 µM (active)	
COc1ccc(NS(=O)(=O)c2cc(NC(=O)Cc3c(F)cccc3Cl)ccc2OC)cc1		-6.83%		6.88% (inactive)
O=C(Cc1ccc(Cl)cc1)NNS(=O)(=O)c1ccc([N+](=O)[O-])cc1		7.62%		-7.64% (inactive)

SMILES	outcome	cell number change	Potency	lipid storage change, negative = inhibition
COC(=O)c1ccc2c(=O)n(CCCCCC(=O)O)c(=S)[nH]c2c1	inactive	9.06%		
Cc1ccc2c(c1)c1nnc(SCC(=O)NC3CC3)nc1n2C		0.855%	5.8 µM (active)	
O=C(Cn1cnc2ccccc2c1=O)c1ccccc1		-5.21%		3.76% (inactive)
O=C(c1cc(=O)c2cc(Cl)ccc2o1)N1CCN(Cc2ccccc2)CC1	inactive	10.7%		
Cc1occc1C(=O)N/N=C/c1sc(N2CCOCC2)nc1-c1ccccc1		-21.3%		-6.96% (inactive)
O=C1/C(=C/c2ccccc2)SC(=S)N1CCCC(=O)N1CCCCC1CCO (centres undefined)		5.19%	18.4 µM (active)	
COc1ccc(OC)c(NC(=O)COC(=O)c2c(C)noc2C)c1		-7.27%	4.61 µM (active)	
COc1ccc(-c2cc(-c3ccccc3)nc(SCC(=O)Nc3nccs3)c2C#N)cc1		6.74%		11.7% (inactive)
COc1cc(OC)cc(C(=O)N2CCN(C(=O)c3ccc(OC)c(OC)c3)CC2)c1	inactive	14.7%		
CC(=O)c1ccc(N2CCN(S(=O)(=O)c3ccc(-c4cc(C)no4)s3)CC2)cc1	inactive			
N#C/C(C(=O)Oc1ccccc1)=C1\C=Cc2ccccc2N1		-1.92%		-11.1% (inactive)
CN(c1ccc(C(=O)Nc2ccccc2C(=O)N2CCOCC2)cc1)S(C)(=O)=O		-16%		-2.12% (inactive)
CCc1cccc(CC)c1NC(=O)COC(=O)CC1c2ccccc2CCN1S(=O)(=O)c1ccccc1 (centres undefined)		0.0752%		-0.415% (inactive)
Cc1cccc(-n2ncc3c(=O)[nH]c(SCC(=O)NCCC4=CCCCC4)nc32)c1		-11%		-10.6% (inactive)
COc1ccc(CNS(=O)(=O)c2ccc3c(c2)N(C(C)=O)CC(C)S3)cc1 (centres undefined)	inactive	-3.12%		
COCCn1c(SCC(=O)Nc2ccc(F)cc2)nc2ccccc2c1=O	inactive	3.47%		
O=C(CN1CCN(C(=O)CNC(=O)c2ccc3c(c2)OCO3)CC1)Nc1ccccc1Cl		2.76%		5.18% (inactive)
Cc1ccc(OCc2nnc(SCC(=O)NC3CCCCC3)n2C)cc1	inactive	20.5%		
CN(C)C(=O)c1nc2ccc(Cl)cn2c1CNCc1ccccc1OC(F)(F)F		-4.39%		4.92% (inactive)
COc1ccc(N2CCN(C(=O)c3ccc4ccccc4n3)CC2)cc1		-2.64%		9.19% (inactive)
CC(c1ccccc1)C1C(C#N)=C(N)OC2=C1C(=O)CC(C)(C)C2 (centres undefined)				6.38% (inactive)
